Screening results: PubChem BioAssay, National Center for Advancing Translational Sciences (NCATS)
Tau FP inhib – blocks human tau fibril formation measured by polarization; K18 P301L tau heparin fibrillization, Alexa594 FP, 6 h; Potency, µM (doses to about 57.7 µM), for the others: top-dose activity, negative = inhibition, hits mostly inhibitors; AID 1468; 0.39% of 280,000 active; also: nearly all actives have a fitted effect of over 55% in size
Target sequence (P10636 561-689 P618L limits assumed): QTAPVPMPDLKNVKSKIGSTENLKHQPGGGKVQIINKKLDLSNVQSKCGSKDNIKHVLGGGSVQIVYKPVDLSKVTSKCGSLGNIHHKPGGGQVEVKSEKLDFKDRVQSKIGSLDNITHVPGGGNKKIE
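Human K18 P301L fragment (15 uM unlabeled plus 0.24 uM Alexa 594-labeled) in 100 mM sodium acetate pH 7 with compound, aggregation induced by 20 uM heparin for 6 hr at 37 C. ThT (30 uM) added for 1 hr, then Alexa 594 FP read.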
TRb-SRC2 inh – inhibitors of human thyroid hormone receptor beta-SRC2 interaction; P10828; TRbeta-SRC2 peptide binding, fluorescence polarization; receptor liganded with 1 µM T3; Potency, µM (highest dose often 106 µM), for the others: at the top dose activity change, negative = inhibition, most hits filed as inhibitors; 0.065% of 280,000 active; AID 1469;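 also: plate controls were bound peptide for no effect and peptide without receptor for full effect; nearly all actives have a fitted effect of over 50% in size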
Target sequence (P10828 whole entry, looked up): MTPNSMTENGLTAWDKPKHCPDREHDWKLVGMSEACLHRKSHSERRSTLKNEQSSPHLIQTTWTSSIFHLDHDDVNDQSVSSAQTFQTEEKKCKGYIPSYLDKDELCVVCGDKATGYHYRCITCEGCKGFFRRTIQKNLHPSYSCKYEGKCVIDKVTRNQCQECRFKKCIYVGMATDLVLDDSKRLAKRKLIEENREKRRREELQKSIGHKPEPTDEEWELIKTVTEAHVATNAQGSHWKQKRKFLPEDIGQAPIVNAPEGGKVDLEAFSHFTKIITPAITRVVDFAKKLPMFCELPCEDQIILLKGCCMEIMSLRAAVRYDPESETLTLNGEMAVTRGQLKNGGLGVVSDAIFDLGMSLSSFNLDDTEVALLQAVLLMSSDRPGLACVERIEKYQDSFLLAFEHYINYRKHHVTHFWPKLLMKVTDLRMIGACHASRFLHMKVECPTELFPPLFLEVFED
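TRb LBD 0.6 uM + Texas Red SRC2 peptide 20 nM, 1 uM T3, Tris buffer w/ 5% DMSO; compound pinned, 5 h RT; FP read ex 555/em 632; normalized to unbound and bound controls.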
Tau ThT inhib – inhibitors of human tau fibril formation, thioflavin T binding; recombinant tau K18 P301L, heparin-induced fibrillization, ThT fluorescence; Potency, µM (titrated, usually from 57.4 µM), for inactives: at the highest dose activity, negative = inhibition, usual class: inhibitors; 2.1% of 270,000 active; also: nearly all actives have a fitted effect of over 55% in size
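Recombinant human tau K18 fragment […] carrying P301L, 15 uM unlabeled plus 0.24 uM Alexa 594-labeled, was fibrillized with 20 uM heparin in 100 mM sodium acetate pH 7 for 6 hr at 37 C; 30 uM ThT fluorescence read after 1 hr.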
TexasRed fluor – Texas Red fluorescence interference in TRb-SRC2 counter-screen; Potency, µM (doses to about 106 µM), for the others: at the highest dose fluorescence change, negative = quenching; 0.29% of 280,000 active; TRb/SRC2 Texas Red total fluorescence interference; active = well fitted curve in either direction with a large enough effect; inconclusive = small, poorly fitted or top-dose-only effect
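Human TRβ ligand-binding domain (0.6 uM) and Texas Red SRC2 peptide (20 nM) in Tris buffer with 1 uM T3 and 5% DMSO were incubated with pinned compound for 5 hr at ambient temperature. Total fluorescence was computed as S + 2P (555/632 nm).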
Tau fluor cs – counter-screen for tau fibril formation inhibitors; Potency, µM (series often up to 57.7 µM), inactives show top-dose activity change, negative = decrease; tau K18 P301L Alexa594 fluorescence, heparin fibrillization; AID 1463; 0.93% of 280,000 active; also: nearly all actives have a fitted effect of over 55% in size
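Human tau K18 P301L (15 uM unlabeled, 0.24 uM Alexa 594-labeled) in 100 mM sodium acetate pH 7 with 20 uM heparin, 6 hr at 37 C. ThT 30 uM added, 1 hr ambient; Alexa 594 FP and total fluorescence read at 555/632 nm.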
JMJD2E inh – JMJD2E (human) inhibition | AID 2147 | JMJD2E catalytic domain, FDH-coupled NADH fluorescence (FDH is formaldehyde dehydrogenase) | Potency, µM (highest dose often 57.1 µM), for inactives: at the top dose activity change, negative = inhibition, actives largely listed as inhibitors | 1.6% of 230,000 active | B2RXH2; active = well fitted inhibition curve with a large enough effect, not every such curve was filed as active; inconclusive = small, poorly fitted or top-dose-only effect, or another doubt; inactive = no such curve, though single readings can be large or run the other way;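 also: 0% = wells with enzyme and -100% = buffer wells without enzyme; nearly all actives have a fitted effect of over 50% in size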
Starred values were filed as active, the others as inactive; ! = not active in a repeat; [ ] = another dose, or the depositor's remark. Most compounds without a hit are left out; they make up all but 3.5% or so of the library. Unless noted, calls follow the shape of the dose curve; as a rule, active = well fitted curve in the direction sought with a large enough effect; inconclusive = small, poorly fitted or top-dose-only effect, or another doubt; inactive = no such curve, though single readings can be large; an effect the other way counts as inactive or inconclusive. Unless noted, % is scaled to controls: 0 for no effect and ±100 for the full control effect; potency is read from the fitted curve at half-maximal effect.

Screening COC(=O)c1c(NC(=O)Cn2nc(C(F)F)cc2C(F)F)sc(C)c1C returned Tau FP inhib 7%, TRb-SRC2 inh -14%[53 µM], Tau ThT inhib 5%, TexasRed fluor 1%[53 µM], Tau fluor cs -11% and JMJD2E inh -18%.
`O=C(/C=C/Nc1ccccc1)c1ccccc1` gave Tau FP inhib 4%, TRb-SRC2 inh 8%, Tau ThT inhib -1%, TexasRed fluor 1%, Tau fluor cs -5% and JMJD2E inh 1%.
`C=CCOc1ccc(/C=N\NC(N)=S)cc1` gave Tau FP inhib 12%, TRb-SRC2 inh -5%, Tau ThT inhib -3%, TexasRed fluor -4%, Tau fluor cs -18% and JMJD2E inh -5%.
Screening CC(C)(C)N=C1SCC(C)(/C=N/O)S1 (stereo unspecified) returned Tau FP inhib inconclusive, TRb-SRC2 inh -4%, Tau ThT inhib 25µM*, TexasRed fluor 1%, Tau fluor cs -25% and JMJD2E inh 0%.
C(=N\Nc1nc(-c2ccccc2)cs1)/c1ccncc1 was read as Tau FP inhib 7%, TRb-SRC2 inh -4%, Tau ThT inhib 16µM*, TexasRed fluor -2%, Tau fluor cs 13µM*[quencher] and JMJD2E inh -13%.
For O=C1/C(=C/c2cccs2)N=C(c2cccs2)N1Nc1ccccc1 the results were Tau FP inhib -14%, TRb-SRC2 inh -4%, Tau ThT inhib 7.1µM*, TexasRed fluor 0%, Tau fluor cs inconclusive and JMJD2E inh 2%.
For CC(/C=N/NC(=O)c1ccncc1)=C\c1ccc(C(C)C)cc1 the results were Tau FP inhib inconclusive, TRb-SRC2 inh -10%, Tau ThT inhib 20µM*, TexasRed fluor 2%, Tau fluor cs -21% and JMJD2E inh inconclusive.
COC(=O)c1ccc2c(=O)n(CC3CCCO3)c(SCC(=O)NCCc3ccc(S(N)(=O)=O)cc3)nc2c1 (stereo unspecified) was read as Tau FP inhib 11%, TRb-SRC2 inh 0%, Tau ThT inhib -4%, TexasRed fluor 0%, Tau fluor cs 0% and JMJD2E inh inconclusive.
COc1ccc(NS(=O)(=O)c2cc(NC(=O)c3cccs3)ccc2N2CCCC2)cc1 was read as Tau FP inhib inconclusive, TRb-SRC2 inh 3%, Tau ThT inhib -12%, TexasRed fluor 5%, Tau fluor cs 16µM*[quencher] and JMJD2E inh inconclusive.
Screening COc1ccc(C2=CSC3=C(C(=O)c4cccc(S(=O)(=O)N(C)C)c4)CCN23)cc1 returned Tau FP inhib inconclusive, TRb-SRC2 inh -1%, Tau ThT inhib 25µM*, TexasRed fluor -2%, Tau fluor cs inconclusive and JMJD2E inh 6%.
Screening ClCc1csc(N/N=C/c2cccs2)n1 returned Tau FP inhib inconclusive, TRb-SRC2 inh 5%, Tau ThT inhib 18µM*, TexasRed fluor -4%, Tau fluor cs inconclusive and JMJD2E inh inconclusive.
Cc1ccc(Nc2nc(-c3sc(NC(=O)c4cccc(Cl)c4)nc3C)cs2)cc1 was read as Tau FP inhib inconclusive, TRb-SRC2 inh -1%, Tau ThT inhib inconclusive, TexasRed fluor 16%, Tau fluor cs inconclusive and JMJD2E inh -6%.
Cc1ccc(-n2c(Cc3ccccc3)n[nH]c2=S)c(C)c1 was read as Tau FP inhib 3%, TRb-SRC2 inh -3%, Tau ThT inhib -7%, TexasRed fluor -6%, Tau fluor cs -6% and JMJD2E inh -5%.
`Cc1cccc(/C=N/NC(=O)c2ccc(Br)cc2)c1` gave Tau FP inhib -1%, TRb-SRC2 inh 12%, Tau ThT inhib -17%, TexasRed fluor -5%, Tau fluor cs -10% and JMJD2E inh -8%.
Screening CCCCc1nc2n[nH]c(N)c2c2c1CSC(C)(C)C2 returned Tau FP inhib 17%, TRb-SRC2 inh 4%, Tau ThT inhib -6%, TexasRed fluor 1%, Tau fluor cs -16% and JMJD2E inh -2%.
Screening NC(=O)c1ccc(N2CCN(c3ccccc3F)CC2)c([N+](=O)[O-])c1 returned Tau FP inhib inconclusive, TRb-SRC2 inh 0%, Tau ThT inhib 16µM*, TexasRed fluor 1%, Tau fluor cs -29% and JMJD2E inh 8%.
For O=C(O)C1Nc2c(O)cc(Cl)c([N+](=O)[O-])c2C2C=CCC12 (stereo unspecified) the results were Tau FP inhib 14µM*, TRb-SRC2 inh inconclusive, Tau ThT inhib 7.9µM*, TexasRed fluor 13µM*[quencher], Tau fluor cs 7.1µM*[quencher] and JMJD2E inh 7.9µM*.
`Nc1cccc2c1C(=O)N(C(=O)/C=C/c1ccc(F)cc1)C2=O` gave Tau FP inhib inconclusive, TRb-SRC2 inh -7%, Tau ThT inhib 25µM*, TexasRed fluor -5%, Tau fluor cs -15% and JMJD2E inh inconclusive.
COc1ccc2[nH]c(O)c(N=NC(=O)Cc3cccs3)c2c1 was read as Tau FP inhib 14%, TRb-SRC2 inh 4%, Tau ThT inhib 16µM*, TexasRed fluor -4%, Tau fluor cs inconclusive and JMJD2E inh 0%.
For O=C(NCc1cccs1)c1ccc(N2CCCCC2)nc1 the results were Tau FP inhib 1%, TRb-SRC2 inh -22%, Tau ThT inhib 3%, TexasRed fluor 0%, Tau fluor cs 6% and JMJD2E inh 10%.
`Clc1ccc(-c2csc(N/N=C\c3cccnc3)n2)cc1` gave Tau FP inhib 1%, TRb-SRC2 inh -1%, Tau ThT inhib inconclusive, TexasRed fluor -6%, Tau fluor cs inconclusive and JMJD2E inh -1%.
`CCn1c(C)nc2cc(C(=O)NNC(=O)CCC3CCCCC3)ccc21` gave Tau FP inhib 2%, TRb-SRC2 inh inconclusive, Tau ThT inhib 2%, TexasRed fluor 3.5µM*[quencher], Tau fluor cs 2% and JMJD2E inh -5%.
`O=C1C(O)=C(O)C(=O)C(O)=C1O` gave Tau FP inhib inconclusive, TRb-SRC2 inh 3%, Tau ThT inhib 13µM*, TexasRed fluor 1%, Tau fluor cs -22% and JMJD2E inh 13µM*.
`CCOC(=O)C1=C(C)NC2=C(C(=O)c3ccccc32)C1c1cccc2ccccc12` (stereo unspecified) gave Tau FP inhib 13%, TRb-SRC2 inh 3%, Tau ThT inhib inconclusive, TexasRed fluor -3%, Tau fluor cs 14µM*[quencher] and JMJD2E inh -5%.
`COC(=O)CCCC1=CC2=CC(=O)C(C)(OC(=O)c3cccs3)C(=O)C2=CN1CCc1c[nH]c2ccccc12` (stereo unspecified) gave Tau FP inhib 5%[11.6 µM], TRb-SRC2 inh -3%[11.2 µM], Tau ThT inhib inconclusive, TexasRed fluor -2%[11.2 µM], Tau fluor cs -10%[11.6 µM] and JMJD2E inh 5.6µM*!.
